Test results taken from PubChem BioAssay AID463173 (ICCB-Longwood Screening Facility, Harvard Medical School, 2010).
Out of some 52,000 compounds screened, about 4,300 (8.3%) were called active. This is one part of a sample in which actives are shown more often than they occur. No stated cut-off is given here; in the data, active means survival mostly below about 52% (no sharp cut-off); inactive means mostly above about 56%.

Test system: DeltatarO mutant
Assay: growth inhibition of S. aureus wild type versus tarO mutant, primary screen, teichoic acid synthesis inhibitors, RN4220, OD600 (AID 463173)
Settings: OD600, 18 h, hits give low values, screened at 18.75 µg/mL (by protocol)

Compound | survival
COc1ccc(OCC(=O)Nc2ccc(N3CCN(S(C)(=O)=O)CC3)cc2)cc1 | 97% (inactive)
CCOC(=O)c1cnc2c(ccc3ccccc32)c1Nc1cccc(Cl)c1 | 14% (active)
Cc1cc(C)c(NC(=O)CSc2nc(=O)n(Cc3cccnc3)c3c2CCC3)c(C)c1 | 104% (inactive)
COc1ccc(CCC(=O)NCc2nc3cccnc3n2Cc2ccc(F)cc2)cc1 | 119% (inactive)
COc1cc2nc(NCCC(C)C)n3nc(-c4ccccc4)nc3c2cc1OC | 49% (inactive)
Cn1c(=O)c2c(-c3ccc(Cl)cc3)n(CCc3ccccc3)cc2n(C)c1=O | 93% (inactive)
N#CC(C#N)=C1c2ccccc2-c2nc(C#N)c(C#N)nc21 | 4% (active)
CCOC(=O)c1nc(Nc2ccccc2OC)c2ccccc2n1 | 44% (active)
COc1ccc(-c2[nH]c(-c3ccc(O)cc3)nc2-c2ccccc2)cc1 | 3% (active)
COC(=O)C1(C)NC(c2ccccc2C)C2C(=O)N(C)C(=O)C21 (stereo unspecified) | 54% (active)
COc1ccccc1/C=C(\C#N)c1nc(-c2cc3ccccc3oc2=O)cs1 | 56% (active)
CCS(=O)(=O)NCCc1csc2nc(-c3ccc(C)cc3)nn12 | 83% (inactive)
Cc1ccc(C)c(NC(=O)Nc2csc3c2CCCC3)c1 | 75% (inactive)
O=S(=O)(c1ccccc1)c1nc(-c2ccccc2F)oc1N1CCOCC1 | 71% (inactive)
O=C(Nc1ccc(S(=O)(=O)N(Cc2ccccc2)c2ccccc2)cc1)c1ccccc1F | 58% (inactive)
CC1CCN(S(=O)(=O)c2ccc3c(ccn3CCC(=O)NCc3ccccc3F)c2)CC1 | -5% (active)
O=C(Nc1ccc2nc(-c3ccccc3)[nH]c2c1)c1ccco1 | 1% (active)
CCc1ccc(NC(=O)Cn2c(C(=O)OC)cc3oc(C)cc32)cc1 | 65% (inactive)
CCOc1ccc(N(CC(=O)Nc2cc(C)ccc2C)S(=O)(=O)c2c(C)[nH]c(=O)[nH]c2=O)cc1 | 69% (inactive)
CCCc1noc2c1C1=NNC(=O)C1C(C)(C)C2 (stereo unspecified) | 76% (inactive)
Cc1ccc(C(=O)N2CC(=O)NC(=O)C2)cc1 | 83% (inactive)
Cc1ccc(S(=O)(=O)N(CC(O)Cn2c3ccccc3c3ccccc32)c2cccc(C(=O)NCCO)c2)cc1 (stereo unspecified) | 56% (inactive)

Compound | survival
COc1ccc(CNC(=O)CN2C(=O)COc3ccc(S(=O)(=O)Nc4ccccc4)cc32)cc1 | 66% (inactive)
CCCOc1ccc(-c2nonc2NC(=O)c2oc3ccc(C)cc3c2C)cc1OCCC | 49% (inactive)
CCc1ccccc1NC(=O)C1CCN(c2cnccn2)CC1 | 43% (inactive)
CCC1CN(C(=O)N2CCC(C(=O)N3CCN(c4cccc(C)c4C)CC3)CC2)c2ccccc2O1 (stereo unspecified) | 62% (inactive)
CCc1ccc(CN(Cc2ccco2)c2cnc(S(C)(=O)=O)nc2C(=O)Nc2c(C)cccc2C)cc1 | 36% (active)
CCc1ccccc1NC(=O)N1CCN(c2cc(-c3noc(C)n3)ccc2C)CC1 | 134% (inactive)
CCc1[nH]nc2c1C1(C(=O)N(CC)c3ccccc31)C(C#N)=C(N)O2 (stereo unspecified) | 78% (inactive)
Cc1[nH]c2ccc(-c3nnc(SCC(=O)N4c5ccccc5CCc5ccccc54)o3)cc2c1C | 89% (inactive)
CCc1nn(CCCC(=O)NCc2cc(Br)ccc2OC)c(=O)c2cc3occc3n12 | 46% (active)
CC1CCC(=O)C(C2(O)C(=O)Nc3ccccc32)C1 (stereo unspecified) | 93% (inactive)
Cc1cc2nn(-c3ccccc3)nc2cc1NC(=O)Cc1ccc(Cl)cc1 | 89% (inactive)
COc1cc(OC)c(OC)cc1CN1CCc2nc(N3CCN(C)CC3)ncc2C1 | 84% (inactive)
Cc1cccc(C)c1NC(=O)CSc1nc(-c2ccccc2)nc2c1Cc1c(CO)cnc(C)c1O2 | 87% (inactive)
Cc1ccccc1CNC(=O)c1ccc2nc(SCc3ccc(F)cc3)n(C)c2c1 | 60% (inactive)
COc1cc(OC)c(NC(=O)c2sc3nc4n(c(=O)c3c2C)CCCC4)cc1Cl | 64% (inactive)
COc1cccc(OCc2nc3ccccc3n2CCOc2ccc(C)cc2)c1 | 36% (active)
CCOc1ccc(C2C(C(N)=O)=C(C)Nc3nc(-c4ccc(OC)cc4)nn32)cc1 (stereo unspecified) | 87% (inactive)
CCOc1ccc(CCNS(=O)(=O)c2c(C)nc3scc(C)n3c2=O)cc1OCC | 83% (inactive)
Cc1ccc(CN(C(=O)COc2ccc(C)c(C)c2)C2CCS(=O)(=O)C2)o1 (stereo unspecified) | 92% (inactive)
COCCNc1ccc(-c2nc(-c3ccncc3)no2)cc1[N+](=O)[O-] | 77% (inactive)
COc1cccc(CNC(=O)CSc2c3c(nc4ccc(Cl)cc24)CCCC3)c1OC | 62% (inactive)
COc1cc(Cl)c(C)cc1Nc1nc2ccccc2c2nnc(C)n12 | 124% (inactive)

Compound | survival
Cc1nc2c(C(=O)NCCc3ccccc3)cnn2c(C)c1Cc1c(F)cccc1Cl | 79% (inactive)
CCc1ccc(/C=C(/C#N)c2nc(-c3ccc(C)cc3)cs2)cc1 | 8% (active)
COc1ccc(NC(=O)NC2COc3ccccc3C2)cc1Cl (stereo unspecified) | 57% (inactive)
CC(=O)c1ccc(NC(=O)C(C)n2nc(-c3ccccc3)ccc2=O)cc1 (stereo unspecified) | 32% (active)
O=C(NCc1ccccc1Cl)c1cc2cccc3c2n1CCS3 | 115% (inactive)
O=C(Nc1nnc(S(=O)(=O)N2CCCC2)s1)c1ccc(F)cc1 | 111% (inactive)
COc1ccc(-c2cc(C(=O)NC(C)c3ccccc3)c3cc(C(C)C)ccc3n2)cc1 (stereo unspecified) | 101% (inactive)
CCOc1ccccc1C(=O)Nc1cccc2ccc(C)nc12 | 68% (inactive)
COc1ccc(N2CCN(C(=O)c3c(C)nn(-c4ccc(F)cc4)c3-n3cccc3)CC2)cc1 | 69% (inactive)
O=C(CSc1nnc(Cc2ccccc2)n1Cc1ccco1)NC1CCCC1 | 44% (active)
Cc1cccc(N2CCN(C(=O)C3CCN(c4ncnc5c4nc4n5CCCCC4)CC3)CC2C)c1 (stereo unspecified) | 6% (active)
COC(=O)c1ccccc1NC(=O)Cn1nnc2sc(-c3ccccc3)cc2c1=O | 52% (inactive)
COC(=O)c1c(NC(=O)/C=C/c2ccc(OC)c(OC)c2)sc2c1CCC2 | 51% (inactive)
CCOC(=O)Cc1ccc(NC(=O)N2CCC(CN3CCC(C)CC3)CC2)cc1 | 81% (inactive)
CCN(CC)c1ccc(NC(=O)Cn2cc3c(n2)CCCC3)c(C)c1 | 121% (inactive)
COc1ccc(NC(=O)C2=CC(c3ccc4c(c3)OCO4)=NS(=O)(=O)N2C)cc1 | 88% (inactive)
CCc1nn2c(-c3ccco3)ccnc2c1-c1ccc(F)cc1 | 81% (inactive)
Cc1cc2c(cc1NS(=O)(=O)c1ccc(NC(=O)CC(C)C)cc1)n(C)c(=O)c(=O)n2C | 86% (inactive)
CCCCNC(=O)c1[nH]c2ccccc2c1Sc1ccc(C)cc1 | 75% (inactive)
O=C(CN1C(=O)C2(SCC(=O)N2c2ccc(F)c(F)c2)c2ccccc21)Nc1ccccc1F (stereo unspecified) | 94% (inactive)
CCc1ccc(NC(=O)Cn2c(=O)n(-c3ccc(Cl)c(Cl)c3)c(=O)c3c(C)c(C)sc32)cc1 | 97% (inactive)
CCC(c1nnnn1CCOC)N(Cc1cc2ccc(OC)cc2[nH]c1=O)C1CCCC1 (stereo unspecified) | 92% (inactive)

Compound | survival
COc1ccc2c(=O)c(NC(=O)Nc3ccc(F)cc3F)c[nH]c2c1 | 92% (inactive)
COC(=O)c1c(NC(=O)Cc2coc3ccc(C)cc23)sc2c1CCC2 | 59% (inactive)
CCc1cc(C(=O)OC)c(NC(=O)CC2SC(=NC)N(C)C2=O)s1 (stereo unspecified) | 106% (inactive)
Oc1ccc(-c2nc(-c3ccccc3)c(-c3ccc(Br)cc3)[nH]2)cc1 | -4% (active)
CCOC(=O)c1c(C)n(-c2ccccc2)c2ccc(OC(=O)c3ccccc3NC(=O)C(C)(C)C)cc12 | 55% (inactive)
CCCCCn1c(CNC(=O)c2ccc(F)cc2)nc2ccccc21 | 68% (inactive)
Cc1cc(-c2nc3ncccc3o2)ccc1NC(=O)c1ccc(Cl)cc1 | 76% (inactive)
CCCCSc1nnc2c(n1)OC(c1ccc(C)s1)Nc1ccccc1-2 (stereo unspecified) | 41% (active)
CCn1cc2nc(SCc3cc(C)ccc3C)n(CCc3ccccc3)c(=O)c2n1 | 67% (inactive)
Cc1ccc(NC(=O)CN2CCSc3ccc(S(=O)(=O)N4CCCC4)cc32)cc1 | 77% (inactive)
CCOC(=O)c1cnc2ccc(Cl)cc2c1Nc1ccc(N2CCOCC2)cc1 | 0% (active)
COCCNC(=O)CSc1c2c(nc3cc(Cl)ccc13)CCCC2 | 71% (inactive)
CC(=O)Nc1nonc1-c1nnc(SCC(=O)Nc2cc(C)cc(C)c2)n1-c1ccccc1 | 50% (inactive)
CCN(CCCNC(=O)CSc1cc(=O)n(CC)c2ccccc12)c1ccccc1 | 53% (inactive)
O=C(NCCCN1CCN(c2ccc(F)cc2)CC1)c1cc2c(s1)-c1ccccc1OC2 | 55% (active)
COc1ccc(C(=O)NCCSc2c[nH]c3ccccc23)cc1OC | 76% (inactive)
Cc1c(C(=O)N2CCC(C)CC2)c(S(=O)(=O)Nc2ccc(OC(F)(F)F)cc2)c(C)n1C | 91% (inactive)
CCOc1ccc(NC(=O)CNS(=O)(=O)c2ccc(Br)s2)cc1 | 49% (inactive)
CC(C)(C)C(=O)NCCc1nc2ccccc2n1CCCCOc1ccc(Cl)cc1 | 18% (active)
COc1ccc(-c2nc(C)c(CCNS(=O)(=O)c3cc(C)c(C)cc3C)s2)cc1 | 72% (inactive)
